Bioassay records deposited in PubChem by several laboratories.
Wee1 degr inh: inhibitors of human Wee1 degradation; HeLa Luc-Wee1K328M stability, luciferase luminescence; 100% = proteasome inhibitor MG132 effect; reporter increase, % at 5 µM; 220,000 compounds, 1.2% hits; AID 1321;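 active means activation above the mean of all tested compounds plus 3 SD, set per screening run, cut at about 8.8% in these data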;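 further: cells exposed to compound for 20 h before luminescence read; 0% = DMSO alone and 100% = MG132 at 30 µM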
Hsp70 act: transcriptional activators of Hsp70; 200,000 compounds, 0.04% hits; HeLa Hsp70 promoter luciferase reporter, luminescence; scaled: vehicle 0, proteasome-inhibitor control 100%; AID 1203; activation, % at 10 µM;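 active means activation above the mean across all tested compounds plus 3 SD, cutoff set per campaign, cut at about 5.5% in these data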;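 further: 100% = MG132 at 30 µM as the positive control and 0% = DMSO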
p97 ATPase inh: human p97 ATPase inhibition. P55072. recombinant p97 ATPase, Kinase-Glo ATP luminescence, 3 h. inhibition, % at 8 µM. 220,000 compounds, 0.42% hits. AID 1481; in the data active means inhibition above about 15%;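 further: 0% = DMSO vehicle and 100% = wells lacking enzyme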
Redox H2O2 prof: compounds producing H2O2 with reducing agent – biochemical, NIH compound library profiling, artefact control for MLSCN library redox annotation, primary screen; DTT-dependent redox cycling H2O2, phenol red/HRP absorbance; 100% = 100 µM peroxide control, 0% = buffer; activation, % at 10 µM; 200,000 compounds, 0.03% hits;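 active means activation of at least 50% relative to the plate's high and low controls in the primary single-dose screen; inactive means activation below 50%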;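 further: compound incubated with DTT at 0.8 mM final as the reducing agent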
HSV replic up: increases HSV replication in cells. HSV replication augmentation in cells, fold increase. maximum fold increase. 220,000 compounds, 0.005% hits. AID 1956; in the data active means maximum fold increase above about 1.5; tested in PC3 cells
p97 confirm: human p97 ATPase inhibition, confirmation | shares compounds with p97 ATPase inh | recombinant p97 ATPase, Kinase-Glo ATP luminescence | inhibition, % at 8 µM | 760 compounds, 44% hits | AID 1517;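 active means percent inhibition of p97 ATPase above a set limit, the primary screen's mean plus 3 SD, cut at about 15% in these data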;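 further: 0% = DMSO wells and 100% = wells lacking p97 protein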
Active calls of the source: *; i = inactive; ? = inconclusive; nt = no result given. Sampled rows, rich in hits. Any-hit rate of the full collection: about 1.6%.

SMILES | Wee1 degr inh | Hsp70 act | p97 ATPase inh | Redox H2O2 prof | HSV replic up | p97 confirm
CCOc1cc(C(=O)Nc2ccc(N3CCOCC3)cc2)cc(Br)c1OC | 8 | 0 | -4 | -1 | i | nt
COc1ccc(NC2=C(Cl)C(=O)N(c3ccccc3)C2=O)c(OC)c1 | -1 | 0 | 25* | 0 | i | 7
O=[N+]([O-])c1ccccc1NC(=S)N/N=C/c1ccc(O)c(O)c1 | 1 | 0 | 19* | 0 | i | 22*
CC(=O)c1ccc2cccc3c2c1N=CN3C | -3 | 0 | 32* | 0 | nt | 5
O=C1NC(=Nc2ccc(O)cc2)S/C1=C\C=C\c1ccco1 | 8 | nt | 36* | nt | i | 31*
CN(C)CCCn1c(N)c(C#N)c2nc3ccccc3nc21 | 6 | nt | 32* | nt | ? | 7
S=c1[nH]nc(C2CC2)n1Cc1ccccc1 | 5 | 0 | 50* | -4 | i | 9
CC1=Nc2ccccc2/C1=C/c1sc(=S)n(-c2cccc(C(=O)O)c2)c1O | 1 | 0 | 16* | -2 | ? | 35*
Cc1cc2c(N)cccc2nn1 | -1 | 0 | 32* | 2 | i | 9
COc1ccccc1C1CC(c2ccc(Br)cc2)=NN1C(=O)c1cccnc1 (configuration not stated) | -2 | 0 | 4 | 0 | i | nt
CCN(CC(=O)NC1CCS(=O)(=O)C1)C(=O)COc1ccccc1-c1ccccc1 (configuration not stated) | -3 | 0 | 6 | 2 | i | nt
Nc1cccc2c1C(=O)N(C(=O)/C=C/c1cccc(Br)c1)C2=O | 1 | nt | 17* | nt | i | 19*
COc1cc(C(=O)Nc2ccc([N+](=O)[O-])cn2)cc(OC)c1OC | 1 | 0 | 6 | 0 | i | nt
N#Cc1c(-c2ccco2)cc(-c2ccccc2)[nH]c1=O | -3 | nt | 22* | nt | i | 12
CC(=O)NS(=O)(=O)c1ccc(NC(=O)c2cc3c(=O)n4ccccc4nc3s2)cc1 | 2 | nt | 17* | nt | i | 7
Cc1[nH]n(-c2ccccc2)c(=O)c1/C=C1\C=NN=C1c1ccccc1 | 0 | nt | 18* | nt | i | 17*
Cc1c(Br)c(=O)oc2c(Br)c(O)c(O)cc12 | 2 | 0 | 24* | 0 | i | 31*
O=C(CCl)NNC(=O)c1c(O)c2ccccc2[nH]c1=O | 2 | nt | 21* | nt | i | 32*
O=C1NN(c2ccc(Cl)c(Cl)c2)C(=O)/C1=C/c1cccc(OC(=O)c2cccs2)c1 | 2 | 0 | 19* | 2 | i | 7
COc1ccc(N(CC(=O)N/N=C/c2cc(Br)c(C)o2)S(=O)(=O)c2ccc(NC(C)=O)cc2)cc1 | 0 | 0 | 15* | 0 | i | 7
COCCNC(=O)c1cc(-c2ccncc2)nc2ccc(S(=O)(=O)N3CCOCC3)cc12 | 0 | 0 | 5 | 0 | i | nt
C#CCOCCOCCOCCNc1nc(N2CCN(C(=O)[C@H]([C@@H](C)CC)n3cc([C@@H](N)Cc4ccc(O)cc4)nn3)CC2)nc(N2CCN(C(=O)[C@H]([C@@H](C)CC)n3cc([C@@H](N)CC(C)C)nn3)CC2)n1 | -1 | 0 | 18* | 0 | i | 9
COc1ccc(NC(=O)CSc2nc3c([nH]c4ccccc43)c(=O)n2C)cc1 | -1 | 0 | 2 | -1 | i | nt
COC(=O)c1c(NS(C)(=O)=O)sc2c1CCCC2 | -1 | 0 | 0 | 1 | i | nt
N=C1S/C(=C\c2cccc3ccccc23)C(=O)N1c1ccc(F)cc1 | -1 | 0 | 2 | 0 | i | nt
SMILES | Wee1 degr inh | Hsp70 act | p97 ATPase inh | Redox H2O2 prof | HSV replic up | p97 confirm
CCCCN1C(=O)NC(NC(=O)C2CC2)(C(F)(F)F)C1=O (configuration not stated) | 5 | 0 | 3 | 0 | i | nt
COC(=O)C(CC(C)C)NC(=O)/C=C/c1ccc(Cl)cc1 (configuration not stated) | 1 | 0 | -1 | -1 | i | nt
Cc1cccc(NC(=O)CN(C)S(=O)(=O)c2cccs2)c1 | 3 | 0 | 1 | 0 | i | nt
CC(C)c1nc2sc3c(=O)[nH]cnc3c2c2c1CCCC2 | 0 | nt | 16* | nt | i | 20*
CC(O)c1nc2ccccc2n1CC(=O)N1CCN(c2ccccc2)CC1 (configuration not stated) | 3 | 0 | 2 | 0 | i | nt
COc1ccc(OC)c(Nc2nc(N)nc(CCl)n2)c1 | 2 | nt | 25* | nt | i | 25*
CC(C)c1nc2sc3c(=S)nc[nH]c3c2c2c1CCC2 | -1 | nt | 42* | nt | i | 41*
